According to paper PMC7862700, “An all-to-all approach to the identification of sequence-specific readers for epigenetic DNA modifications on cytosine”:

Legend:
Test in all cases: DAPPL (digital affinity profiling via proximity ligation, sequencing); 10 mM Tris-HCl pH 7.5, 50 mM NaCl, 1 mM DTT, 4% glycerol, room temperature, 30 min; GST-TFs on glutathione beads, 16-mer random dsDNA library, 0.1% formaldehyde crosslink after washing; high values mean tight binding
FEV = biological target: T1, FEV (Homo sapiens, UniProt Q99581 1-238); settings: protein: recombinant; tags: N-terminal GST; dsDNA, one strand shown
T1 sequence: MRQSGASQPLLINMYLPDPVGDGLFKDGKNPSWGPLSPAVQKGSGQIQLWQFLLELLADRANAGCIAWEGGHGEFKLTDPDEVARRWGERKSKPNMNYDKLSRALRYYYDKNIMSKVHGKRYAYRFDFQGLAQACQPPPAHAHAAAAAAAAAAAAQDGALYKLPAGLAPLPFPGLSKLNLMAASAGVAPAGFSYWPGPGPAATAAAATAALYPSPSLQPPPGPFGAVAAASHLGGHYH
Method in brief: (§1)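 Binding signal is each hexamer's read frequency for a factor divided by its frequency in the tag-only sample. The factors were GST-fused human transcription factors from yeast, captured on glutathione beads, DNA-barcoded and pooled with that sample. Pools were incubated with 200 nmole of a random double-stranded 16-mer DNA library in Tris/NaCl/DTT/glycerol buffer at room temperature for 30 min, then washed, crosslinked with 0.1% formaldehyde, proximity-ligated with BsaI/T4 ligase (1 h, 37 °C), PCR-amplified and sequenced on an Illumina NextSeq500.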

ETV5 = ETV5 (Homo sapiens, UniProt P41161 1-510); settings: protein: recombinant; tags: N-terminal GST; dsDNA, one strand shown
Sequence of ETV5 (P41161 whole entry): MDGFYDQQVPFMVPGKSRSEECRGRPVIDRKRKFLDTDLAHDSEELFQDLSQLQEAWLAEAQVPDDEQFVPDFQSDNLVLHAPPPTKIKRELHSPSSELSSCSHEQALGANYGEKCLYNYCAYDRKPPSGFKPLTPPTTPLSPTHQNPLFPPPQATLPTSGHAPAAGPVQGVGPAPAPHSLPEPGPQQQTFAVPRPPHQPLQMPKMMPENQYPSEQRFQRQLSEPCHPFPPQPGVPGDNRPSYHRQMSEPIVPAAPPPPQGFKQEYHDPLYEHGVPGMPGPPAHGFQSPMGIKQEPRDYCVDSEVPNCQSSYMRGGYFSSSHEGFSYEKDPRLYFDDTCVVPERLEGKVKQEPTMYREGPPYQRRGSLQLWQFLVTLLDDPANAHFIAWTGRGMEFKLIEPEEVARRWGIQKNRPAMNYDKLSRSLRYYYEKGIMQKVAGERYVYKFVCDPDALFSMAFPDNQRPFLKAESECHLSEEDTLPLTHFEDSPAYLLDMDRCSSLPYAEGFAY
Method in brief: as §1

HSF1 = HSF1 (Homo sapiens, UniProt Q00613 1-529); settings: protein: recombinant; tags: N-terminal GST; chain copies: 3; dsDNA, one strand shown
Sequence of HSF1 (Q00613 whole entry): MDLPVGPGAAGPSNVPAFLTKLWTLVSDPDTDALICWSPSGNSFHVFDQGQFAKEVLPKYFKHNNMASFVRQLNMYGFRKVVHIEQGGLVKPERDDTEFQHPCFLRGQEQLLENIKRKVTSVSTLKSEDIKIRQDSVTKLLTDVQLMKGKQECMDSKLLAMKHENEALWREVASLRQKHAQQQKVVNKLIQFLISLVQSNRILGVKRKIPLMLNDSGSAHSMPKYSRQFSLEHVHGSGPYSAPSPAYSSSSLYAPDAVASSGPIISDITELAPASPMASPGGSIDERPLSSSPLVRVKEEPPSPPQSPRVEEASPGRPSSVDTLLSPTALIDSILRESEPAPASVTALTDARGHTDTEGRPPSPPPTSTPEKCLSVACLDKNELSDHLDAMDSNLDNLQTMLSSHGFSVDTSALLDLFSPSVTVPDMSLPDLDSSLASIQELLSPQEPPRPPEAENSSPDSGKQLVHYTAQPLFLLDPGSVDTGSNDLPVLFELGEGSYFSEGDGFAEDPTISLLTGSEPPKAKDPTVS
Method in brief: as §1

SPIC = biological target: T2, SPIC (Homo sapiens, UniProt Q8N5J4 1-248); settings: protein: recombinant; tags: N-terminal GST; dsDNA, one strand shown
T2 sequence: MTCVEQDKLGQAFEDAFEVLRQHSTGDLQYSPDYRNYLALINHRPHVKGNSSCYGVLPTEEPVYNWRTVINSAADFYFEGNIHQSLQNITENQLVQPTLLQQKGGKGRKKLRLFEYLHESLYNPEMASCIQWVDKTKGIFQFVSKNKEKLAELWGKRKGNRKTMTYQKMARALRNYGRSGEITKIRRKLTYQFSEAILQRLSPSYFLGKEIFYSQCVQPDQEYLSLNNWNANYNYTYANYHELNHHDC
Method in brief: as §1

ELF4 = ELF4 (Homo sapiens, UniProt Q99607 1-663); settings: protein: recombinant; tags: N-terminal GST; dsDNA, one strand shown
Sequence of ELF4 (Q99607 whole entry): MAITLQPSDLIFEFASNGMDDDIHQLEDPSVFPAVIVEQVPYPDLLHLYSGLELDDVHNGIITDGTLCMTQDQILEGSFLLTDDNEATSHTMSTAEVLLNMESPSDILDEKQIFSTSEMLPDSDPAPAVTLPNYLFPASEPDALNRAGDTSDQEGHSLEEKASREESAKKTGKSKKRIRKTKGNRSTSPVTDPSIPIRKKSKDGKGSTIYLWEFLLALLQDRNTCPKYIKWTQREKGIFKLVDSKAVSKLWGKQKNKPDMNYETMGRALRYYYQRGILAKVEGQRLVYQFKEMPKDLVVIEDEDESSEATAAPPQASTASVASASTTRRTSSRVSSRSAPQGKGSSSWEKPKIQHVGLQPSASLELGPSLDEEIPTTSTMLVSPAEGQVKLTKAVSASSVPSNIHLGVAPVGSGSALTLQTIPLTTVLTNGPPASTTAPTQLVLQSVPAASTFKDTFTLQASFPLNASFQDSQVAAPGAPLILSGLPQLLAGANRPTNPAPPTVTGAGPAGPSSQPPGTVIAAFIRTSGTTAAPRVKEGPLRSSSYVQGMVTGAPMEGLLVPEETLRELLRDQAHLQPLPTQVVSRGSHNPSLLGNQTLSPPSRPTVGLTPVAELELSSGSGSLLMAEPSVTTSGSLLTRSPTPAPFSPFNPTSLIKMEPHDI
Method in brief: as §1

ELK4 = biological target: T3, ELK4 (Homo sapiens, UniProt P28324-2 1-405); settings: protein: recombinant; tags: N-terminal GST; dsDNA, one strand shown
T3 sequence: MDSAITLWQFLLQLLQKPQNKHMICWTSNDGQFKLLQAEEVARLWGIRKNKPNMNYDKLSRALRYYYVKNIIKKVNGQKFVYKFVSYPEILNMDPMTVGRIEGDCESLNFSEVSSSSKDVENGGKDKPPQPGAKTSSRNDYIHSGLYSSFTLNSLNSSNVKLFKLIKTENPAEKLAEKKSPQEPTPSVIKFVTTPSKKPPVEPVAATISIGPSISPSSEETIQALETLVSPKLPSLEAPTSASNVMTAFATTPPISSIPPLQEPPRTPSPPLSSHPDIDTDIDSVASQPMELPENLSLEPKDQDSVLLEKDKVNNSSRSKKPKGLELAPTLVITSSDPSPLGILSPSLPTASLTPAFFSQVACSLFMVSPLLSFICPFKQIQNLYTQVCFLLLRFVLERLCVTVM
Method in brief: as §1

ETV2 = biological target: T4, ETV2 (Homo sapiens, UniProt O00321 1-342); settings: protein: recombinant; tags: N-terminal GST; dsDNA, one strand shown
T4 sequence: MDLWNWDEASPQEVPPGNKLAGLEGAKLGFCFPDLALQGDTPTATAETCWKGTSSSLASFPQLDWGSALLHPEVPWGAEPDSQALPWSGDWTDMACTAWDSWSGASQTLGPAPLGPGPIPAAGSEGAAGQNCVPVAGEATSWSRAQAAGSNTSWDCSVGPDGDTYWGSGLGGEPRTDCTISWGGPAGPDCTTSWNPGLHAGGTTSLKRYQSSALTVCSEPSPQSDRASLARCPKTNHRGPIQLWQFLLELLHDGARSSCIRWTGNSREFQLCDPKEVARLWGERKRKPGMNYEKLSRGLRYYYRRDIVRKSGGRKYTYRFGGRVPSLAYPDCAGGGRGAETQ
Method in brief: as §1

ELF3 = biological target: T5, ELF3 (Homo sapiens, UniProt P78545 1-371); settings: protein: recombinant; tags: N-terminal GST; dsDNA, one strand shown
T5 sequence: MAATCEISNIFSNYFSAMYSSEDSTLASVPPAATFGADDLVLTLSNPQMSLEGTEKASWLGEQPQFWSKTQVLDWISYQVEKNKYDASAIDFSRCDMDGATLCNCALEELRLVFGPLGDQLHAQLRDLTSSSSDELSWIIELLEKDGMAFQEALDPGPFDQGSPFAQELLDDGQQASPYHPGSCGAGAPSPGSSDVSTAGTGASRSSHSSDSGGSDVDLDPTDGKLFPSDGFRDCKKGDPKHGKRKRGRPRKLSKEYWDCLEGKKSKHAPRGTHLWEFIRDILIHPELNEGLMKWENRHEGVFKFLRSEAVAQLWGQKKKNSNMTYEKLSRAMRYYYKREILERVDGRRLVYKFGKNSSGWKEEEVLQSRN
Method in brief: as §1

CRX = CRX (Homo sapiens, UniProt O43186 1-299); settings: protein: recombinant; tags: N-terminal GST; dsDNA, one strand shown
Sequence of CRX (O43186 whole entry): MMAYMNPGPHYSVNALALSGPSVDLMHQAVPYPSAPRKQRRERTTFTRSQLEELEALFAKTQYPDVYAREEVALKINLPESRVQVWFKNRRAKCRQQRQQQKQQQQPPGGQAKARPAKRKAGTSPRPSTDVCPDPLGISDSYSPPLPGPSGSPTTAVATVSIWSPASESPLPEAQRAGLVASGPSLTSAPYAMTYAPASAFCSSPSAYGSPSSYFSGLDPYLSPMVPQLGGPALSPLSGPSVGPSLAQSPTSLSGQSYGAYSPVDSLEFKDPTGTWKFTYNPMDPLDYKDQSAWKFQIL
Method in brief: as §1

ETV1 = ETV1 (Homo sapiens, UniProt P50549 1-477); settings: protein: recombinant; tags: N-terminal GST; dsDNA, one strand shown
Sequence of ETV1 (P50549 whole entry): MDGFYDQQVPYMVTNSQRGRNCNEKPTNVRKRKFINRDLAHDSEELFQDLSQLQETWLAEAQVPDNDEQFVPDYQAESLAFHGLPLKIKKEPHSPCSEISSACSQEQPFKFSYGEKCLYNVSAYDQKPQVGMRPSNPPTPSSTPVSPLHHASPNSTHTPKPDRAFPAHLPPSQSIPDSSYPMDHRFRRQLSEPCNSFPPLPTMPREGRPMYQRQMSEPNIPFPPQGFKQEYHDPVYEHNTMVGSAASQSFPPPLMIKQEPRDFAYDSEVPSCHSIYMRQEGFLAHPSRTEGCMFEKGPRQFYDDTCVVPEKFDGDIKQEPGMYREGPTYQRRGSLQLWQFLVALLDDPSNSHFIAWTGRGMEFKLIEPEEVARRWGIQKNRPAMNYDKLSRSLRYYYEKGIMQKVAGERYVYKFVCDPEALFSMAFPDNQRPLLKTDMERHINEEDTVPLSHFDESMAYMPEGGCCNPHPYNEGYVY
Method in brief: as §1

ERF = biological target: T6, ERF (Homo sapiens, UniProt P50548 1-548); settings: protein: recombinant; tags: N-terminal GST; dsDNA, one strand shown
T6 sequence: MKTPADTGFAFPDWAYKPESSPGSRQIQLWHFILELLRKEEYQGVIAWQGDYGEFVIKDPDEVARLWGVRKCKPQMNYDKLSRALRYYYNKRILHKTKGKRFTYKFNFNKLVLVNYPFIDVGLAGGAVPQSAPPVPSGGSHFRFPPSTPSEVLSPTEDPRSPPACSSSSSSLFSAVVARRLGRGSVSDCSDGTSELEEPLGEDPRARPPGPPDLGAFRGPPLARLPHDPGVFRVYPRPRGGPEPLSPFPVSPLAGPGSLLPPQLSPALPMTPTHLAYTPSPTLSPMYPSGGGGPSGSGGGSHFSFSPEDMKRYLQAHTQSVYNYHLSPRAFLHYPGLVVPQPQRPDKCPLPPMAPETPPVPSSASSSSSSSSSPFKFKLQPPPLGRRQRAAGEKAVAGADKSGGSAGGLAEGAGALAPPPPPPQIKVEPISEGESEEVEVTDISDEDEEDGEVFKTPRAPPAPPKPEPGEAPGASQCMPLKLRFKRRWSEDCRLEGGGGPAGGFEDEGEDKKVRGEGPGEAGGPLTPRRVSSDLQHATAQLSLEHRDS
Method in brief: as §1

ETV3L = biological target: T7, ETV3L (Homo sapiens, UniProt Q6ZN32 1-361); settings: protein: recombinant; tags: N-terminal GST; dsDNA, one strand shown
T7 sequence: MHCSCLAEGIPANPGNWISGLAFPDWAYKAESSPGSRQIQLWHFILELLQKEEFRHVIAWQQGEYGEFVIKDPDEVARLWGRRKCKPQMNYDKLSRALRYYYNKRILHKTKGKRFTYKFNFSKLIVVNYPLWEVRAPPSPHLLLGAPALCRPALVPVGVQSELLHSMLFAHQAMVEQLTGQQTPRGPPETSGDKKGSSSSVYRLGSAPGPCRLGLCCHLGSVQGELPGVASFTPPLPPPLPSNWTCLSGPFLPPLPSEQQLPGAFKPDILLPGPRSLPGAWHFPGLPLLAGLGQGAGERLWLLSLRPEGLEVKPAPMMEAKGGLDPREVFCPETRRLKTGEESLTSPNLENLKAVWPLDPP
Method in brief: as §1

ETS2 = biological target: T8, ETS2 (Homo sapiens, UniProt P15036 1-469); settings: protein: recombinant; tags: N-terminal GST; dsDNA, one strand shown
T8 sequence: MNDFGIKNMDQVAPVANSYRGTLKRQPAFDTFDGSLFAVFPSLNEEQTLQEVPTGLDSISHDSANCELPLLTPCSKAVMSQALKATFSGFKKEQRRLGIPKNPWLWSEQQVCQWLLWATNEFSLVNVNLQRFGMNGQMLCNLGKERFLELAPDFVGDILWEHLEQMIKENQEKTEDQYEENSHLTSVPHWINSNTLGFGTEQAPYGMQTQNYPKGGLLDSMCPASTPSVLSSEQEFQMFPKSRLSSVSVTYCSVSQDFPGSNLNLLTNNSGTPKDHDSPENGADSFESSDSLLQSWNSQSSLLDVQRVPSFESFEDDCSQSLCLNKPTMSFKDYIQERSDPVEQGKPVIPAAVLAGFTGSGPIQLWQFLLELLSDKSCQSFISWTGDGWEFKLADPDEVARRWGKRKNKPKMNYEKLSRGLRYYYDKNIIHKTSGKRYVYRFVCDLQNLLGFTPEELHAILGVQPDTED
Method in brief: as §1

SPDEF = biological target: T9, SPDEF (Homo sapiens, UniProt O95238 1-335); settings: protein: recombinant; tags: N-terminal GST; dsDNA, one strand shown
T9 sequence: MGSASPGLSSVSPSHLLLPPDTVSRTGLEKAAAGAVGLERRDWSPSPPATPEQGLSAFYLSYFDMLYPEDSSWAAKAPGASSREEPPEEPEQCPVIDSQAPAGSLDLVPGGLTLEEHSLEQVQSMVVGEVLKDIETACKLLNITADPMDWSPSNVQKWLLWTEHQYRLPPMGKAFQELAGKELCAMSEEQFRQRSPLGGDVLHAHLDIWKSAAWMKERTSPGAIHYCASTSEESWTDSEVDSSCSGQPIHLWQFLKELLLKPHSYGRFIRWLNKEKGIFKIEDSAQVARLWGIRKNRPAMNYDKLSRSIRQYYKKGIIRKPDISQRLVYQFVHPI
Method in brief: as §1

ETV7 = biological target: T10, ETV7 (Homo sapiens, UniProt Q9Y603 1-341); settings: protein: recombinant; tags: N-terminal GST; dsDNA, one strand shown
T10 sequence: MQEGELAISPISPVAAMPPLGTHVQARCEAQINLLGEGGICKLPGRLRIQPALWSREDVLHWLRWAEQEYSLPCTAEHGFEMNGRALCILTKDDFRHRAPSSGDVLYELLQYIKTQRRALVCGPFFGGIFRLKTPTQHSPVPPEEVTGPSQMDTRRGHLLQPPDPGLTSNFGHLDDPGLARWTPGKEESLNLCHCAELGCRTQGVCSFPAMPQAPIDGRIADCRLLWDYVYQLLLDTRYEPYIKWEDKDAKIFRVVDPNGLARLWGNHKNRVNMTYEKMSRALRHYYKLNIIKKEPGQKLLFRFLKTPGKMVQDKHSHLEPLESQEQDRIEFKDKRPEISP
Method in brief: as §1

ELF5 = biological target: T11, ELF5 (Homo sapiens, UniProt Q9UKW6-2 1-255); settings: protein: recombinant; tags: N-terminal GST; dsDNA, one strand shown
T11 sequence: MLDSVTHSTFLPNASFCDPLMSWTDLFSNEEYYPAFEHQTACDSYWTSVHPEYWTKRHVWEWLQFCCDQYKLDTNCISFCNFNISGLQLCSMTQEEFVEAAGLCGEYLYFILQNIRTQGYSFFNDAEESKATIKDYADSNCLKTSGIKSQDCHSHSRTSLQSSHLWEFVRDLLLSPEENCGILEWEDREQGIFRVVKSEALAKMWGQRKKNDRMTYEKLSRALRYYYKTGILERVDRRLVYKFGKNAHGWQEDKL
Method in brief: as §1

ETV3 = biological target: T12, ETV3 (Homo sapiens, UniProt P41162-2 1-143); settings: protein: recombinant; tags: N-terminal GST; dsDNA, one strand shown
T12 sequence: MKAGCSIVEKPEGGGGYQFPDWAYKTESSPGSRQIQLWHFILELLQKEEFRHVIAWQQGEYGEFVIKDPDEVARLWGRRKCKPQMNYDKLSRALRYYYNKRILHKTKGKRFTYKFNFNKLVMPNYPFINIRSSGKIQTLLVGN
Method in brief: as §1

ETV6 = ETV6 (Homo sapiens, UniProt P41212 1-452); settings: protein: recombinant; tags: N-terminal GST; dsDNA, one strand shown
Sequence of ETV6 (P41212 whole entry): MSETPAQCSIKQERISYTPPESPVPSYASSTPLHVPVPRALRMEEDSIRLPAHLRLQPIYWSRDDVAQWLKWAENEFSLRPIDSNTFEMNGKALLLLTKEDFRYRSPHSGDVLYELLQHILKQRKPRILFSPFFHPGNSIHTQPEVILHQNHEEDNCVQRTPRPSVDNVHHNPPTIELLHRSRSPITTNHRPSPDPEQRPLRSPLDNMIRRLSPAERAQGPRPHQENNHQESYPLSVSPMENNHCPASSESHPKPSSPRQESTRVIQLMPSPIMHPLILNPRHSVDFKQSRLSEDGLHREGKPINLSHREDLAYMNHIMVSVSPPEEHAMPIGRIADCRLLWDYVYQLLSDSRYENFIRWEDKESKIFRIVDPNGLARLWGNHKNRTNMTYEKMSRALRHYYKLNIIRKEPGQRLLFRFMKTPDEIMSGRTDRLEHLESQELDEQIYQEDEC
Method in brief: as §1

In the case of CCAATA, the binding signal (FEV) is reported as 1.19 fold enrichment (6-mer frequency, TF over GST control), the binding signal (ETV5) is reported as 1.29 fold enrichment (6-mer frequency, TF over GST control) and the binding signal (HSF1) is reported as 1.12 fold enrichment (6-mer frequency, TF over GST control). The binding signal (SPIC) was 1.18 fold enrichment (6-mer frequency, TF over GST control), the binding signal (ELF4) was 1.29 fold enrichment (6-mer frequency, TF over GST control) and the binding signal (ELK4) was 1.23 fold enrichment (6-mer frequency, TF over GST control). The binding signal (ETV2) was 1.09 fold enrichment (6-mer frequency, TF over GST control), the binding signal (ELF3) was 1.25 fold enrichment (6-mer frequency, TF over GST control) and the binding signal (CRX) was 1.22 fold enrichment (6-mer frequency, TF over GST control). The binding signal (ETV1) was 1.21 fold enrichment (6-mer frequency, TF over GST control), the binding signal (ERF) was 1.34 fold enrichment (6-mer frequency, TF over GST control) and the binding signal (ETV3L) was 1.21 fold enrichment (6-mer frequency, TF over GST control). For the same sequence, the binding signal (ETS2) was 1.28 fold enrichment (6-mer frequency, TF over GST control), the binding signal (SPDEF) was 1.24 fold enrichment (6-mer frequency, TF over GST control) and the binding signal (ETV7) was 1.14 fold enrichment (6-mer frequency, TF over GST control). The binding signal (ELF5) was 1.13 fold enrichment (6-mer frequency, TF over GST control), the binding signal (ETV3) was 1.19 fold enrichment (6-mer frequency, TF over GST control) and the binding signal (ETV6) was 1.23 fold enrichment (6-mer frequency, TF over GST control).
